Screening data from PubChem.
CYP2C9 activ = human CYP2C9 activators, primary screen, biochemical, luminescence; Cytochrome P450 2C9 (Homo sapiens), P11712; recombinant CYP2C9, luciferin-H conversion; hits give high values; factor 1 = untreated enzyme, 0 = blocked; activation factor at 5 µM; 1.4% of 96,000 active;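 active = activation factor of 2 or more for CYP2C9 at a 5 µM dose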;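 also: 0 = sulfaphenazole-blocked wells and 1 = vehicle-only wells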
CYP2C19 act = human CYP2C19 activators, primary screen, biochemical, luminescence; Cytochrome P450 2C19 (Homo sapiens), P33261; recombinant CYP2C19, luciferin-H EGE luminescence; hits give high values; 0 = fully inhibited enzyme, 1 = untreated enzyme; activation factor at 5 µM; 96,000 tested, under 10 active; AID 1025, 2008;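 active = activation factor of at least 2 at 5 µM in the primary screen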;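 also: 0 = wells with 2.5 mM tranylcypromine and 1 = vehicle-only wells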
Target sequence (P33261 whole entry, looked up): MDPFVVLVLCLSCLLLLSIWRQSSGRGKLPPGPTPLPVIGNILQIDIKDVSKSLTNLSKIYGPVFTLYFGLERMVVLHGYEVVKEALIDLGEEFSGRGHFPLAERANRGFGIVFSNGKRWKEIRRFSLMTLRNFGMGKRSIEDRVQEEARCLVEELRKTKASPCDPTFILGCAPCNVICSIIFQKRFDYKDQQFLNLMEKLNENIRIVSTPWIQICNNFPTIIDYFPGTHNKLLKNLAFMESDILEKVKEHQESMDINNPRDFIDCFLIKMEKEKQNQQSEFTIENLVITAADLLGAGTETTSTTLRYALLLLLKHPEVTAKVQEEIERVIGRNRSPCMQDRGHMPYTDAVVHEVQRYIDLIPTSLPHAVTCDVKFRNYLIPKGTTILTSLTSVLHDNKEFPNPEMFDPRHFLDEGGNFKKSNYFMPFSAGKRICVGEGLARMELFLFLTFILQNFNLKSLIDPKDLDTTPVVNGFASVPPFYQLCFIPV
CYP2C19 inh = blockers of cytochrome P450 2C19 activity – biochemical, luminescence, ADME assay, primary screen. inhibition, % at 5 µM. CYP2C19 Supersomes, luciferin-H EGE luminescence, 30 min. AID 778, 2007. 21% of 96,000 active;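 active = CYP2C19 inhibition above a set limit at 5 µM in the primary screen, cut at about 50% in these data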;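 also: plate controls were negative control wells for no effect and 2.5 mM tranylcypromine positive control for full effect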
CYP2C9 inhib = blockers of cytochrome P450 2C9 activity – biochemical, luminescence, ADME assay, primary screen. CYP2C9 Supersomes, luciferin-H conversion. inhibition, % at 5 µM. 20% of 96,000 active;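 active = blocking of liver enzyme CYP2C9 beyond about 50% at 5 µM, limit read from the data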
hDAT+cocaine = changed hDAT dopamine uptake under cocaine IC80, either direction, primary screen, cocaine antagonist project, cell-based, LLC-PK1 hDAT, [14C]-dopamine uptake, MLSMR | LLC-PK1 hDAT cells, [14C]-dopamine uptake with cocaine IC80; actives deviate in either direction | B-score at 10 µM | 1.3% of 110,000 active | AID 449768, 2010;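 active = Z score or B-score, a plate-position-corrected score, falls beyond the plate's 99.7% confidence bounds, in either direction; inactive = both scores lie inside the 99.7% bounds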;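 also: scored against the spread of the other compound wells on the same plate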
D1 allo mod = D1 CRE-luciferase signal change, two-sided – cell-based, HEK293 D1, dopamine EC30, D1 allosteric modulator project, primary screen | D(1A) dopamine receptor (Homo sapiens), P21728 | dopamine EC30 potentiation; actives deviate in either direction | B-score at 10 µM | 5.9% of 58,000 active | AID 641, 2007;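 active = luminescence count or its row- and column-corrected plate score outside the 99.7% band of the plate's sample wells, on either side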
* = called active by the depositor. The list is not random: actives were taken first. Their share in the collection is about 28%.

What do the screens show for `COc1ccc(CN2C(=O)NC3(CCCCCC3)C2=O)cc1F`?
CYP2C9 activ: 1.9; CYP2C19 act: 0.1; CYP2C19 inh: 88*; CYP2C9 inhib: -90; hDAT+cocaine: 1.6

How did O=C1C(N2CCOCC2)=C(n2nnc3ccccc32)C(=O)c2ccccc21 do in these assays?
CYP2C9 activ: 0.1; CYP2C19 act: 0; CYP2C19 inh: 100*; CYP2C9 inhib: 90*; hDAT+cocaine: -3.9*

How did C=CCC(NCc1ccco1)c1ccc(OC)cc1OC (stereo not given) do in these assays?
CYP2C9 activ: 0.9; CYP2C19 act: 0.7; CYP2C19 inh: 27; CYP2C9 inhib: 9; hDAT+cocaine: 1.4; D1 allo mod: 0.1

What do the screens show for `O=C(c1cc2ncc(Br)cn2n1)N1CCN(C(=O)c2ccco2)CC1`?
CYP2C9 activ: 1; CYP2C19 act: 0.9; CYP2C19 inh: 7; CYP2C9 inhib: 0; hDAT+cocaine: 0.7; D1 allo mod: -0.46

How did CC12COC3(C(=O)N4CCN(c5ccccn5)CC4)CC1CCC32C (stereo not given) do in these assays?
D1 allo mod: 0.047

What do the screens show for `CCOC(=O)C1CCCN(C(=O)CN2C(=O)c3ccccc3C2=O)C1` (stereo not given)?
CYP2C9 activ: 1.2; CYP2C19 act: 1.1; CYP2C19 inh: -9; CYP2C9 inhib: -15; hDAT+cocaine: 1.1; D1 allo mod: 0.23

Results for CNC(=O)c1cc2cc(OC)ccc2n1CCN(C)C ?
CYP2C9 activ: 1; CYP2C19 act: 0.4; CYP2C19 inh: 63*; CYP2C9 inhib: -4; hDAT+cocaine: -0.57; D1 allo mod: 0.73

What do the screens show for `CSc1nnc(Nc2ccccc2C)s1`?
CYP2C9 activ: 0.7; CYP2C19 act: 0.3; CYP2C19 inh: 68*; CYP2C9 inhib: 26; hDAT+cocaine: 0.28

What do the screens show for `Cc1nnc(SCc2cn3ccsc3n2)n(N)c1=O`?
CYP2C9 activ: 0.9; CYP2C19 act: 1.1; CYP2C19 inh: -13; CYP2C9 inhib: 9; hDAT+cocaine: 0.014; D1 allo mod: -0.72

What do the screens show for `S=C(c1ccc(-c2cc(Cl)ccc2Cl)o1)N1CCOCC1`?
CYP2C9 activ: 1.8; CYP2C19 act: 0.7; CYP2C19 inh: 32; CYP2C9 inhib: -82; hDAT+cocaine: 0.89; D1 allo mod: 1.3

How did CCc1ccc(N(C(=O)c2csnn2)C(C(=O)NCc2ccccc2)c2ccco2)cc1 (stereo not given) do in these assays?
CYP2C9 activ: 0.6; CYP2C19 act: 0.5; CYP2C19 inh: 47; CYP2C9 inhib: 43; hDAT+cocaine: 0.17

What do the screens show for `OCCN(CCO)CC(O)COCCC12CC3CC(CC(C3)C1)C2` (stereo not given)?
CYP2C9 activ: 0.9; CYP2C19 act: 0.8; CYP2C19 inh: 18; CYP2C9 inhib: 13; hDAT+cocaine: -0.73

Results for COC(=O)c1ccc(N2CCOCC2)c(NC(=O)Nc2cccc(OC)c2)c1 ?
CYP2C9 activ: 0.3; CYP2C19 act: 0.8; CYP2C19 inh: 24; CYP2C9 inhib: 71*; hDAT+cocaine: 1.1; D1 allo mod: -2.4

What do the screens show for `N#CC1(c2ccccc2)CCCN1C(=O)c1ccc(Br)cc1` (stereo not given)?
CYP2C9 activ: 0.4; CYP2C19 act: 0.4; CYP2C19 inh: 64*; CYP2C9 inhib: 60*; hDAT+cocaine: 1.1

How did O=C(NN1C(=O)/C(=C/c2cccnc2)SC1=S)C(c1ccccc1)c1ccccc1 do in these assays?
CYP2C9 activ: 0.2; CYP2C19 act: 0.6; CYP2C19 inh: 38; CYP2C9 inhib: 82*; hDAT+cocaine: -0.11

What do the screens show for `O=C(c1ccco1)n1c(=S)nc2ccccn21`?
CYP2C9 activ: 0.7; CYP2C19 act: 0.3; CYP2C19 inh: 72*; CYP2C9 inhib: 28; hDAT+cocaine: 0.42; D1 allo mod: -0.72

How did COc1cccc(-c2nc(=S)c3c(n2CCCO)CCCC3)c1 do in these assays?
CYP2C9 activ: 1; CYP2C19 act: 1; CYP2C19 inh: -3; CYP2C9 inhib: -1; hDAT+cocaine: -0.7

Results for O=C(NCc1ccncc1)C1COc2ccccc2O1 (stereo not given) ?
CYP2C9 activ: 0.6; CYP2C19 act: 0.5; CYP2C19 inh: 51*; CYP2C9 inhib: 37; hDAT+cocaine: -0.033

How did COc1ccc(S(=O)(=O)N(CC(=O)N2CCOCC2)c2cc(Cl)ccc2OC)cc1OC do in these assays?
CYP2C9 activ: 0.7; CYP2C19 act: 0.9; CYP2C19 inh: 10; CYP2C9 inhib: 33; hDAT+cocaine: -0.19; D1 allo mod: 0.55

How did Cc1ccc(C2CC(=O)c3cnc(N4CCN(c5ccccc5)CC4)nc3C2)cc1 (stereo not given) do in these assays?
CYP2C9 activ: 0.5; CYP2C19 act: 0.6; CYP2C19 inh: 43; CYP2C9 inhib: 54*; hDAT+cocaine: 0.74; D1 allo mod: -0.78

How did C=C1CCN([C@@H](CC(C)C)C(=O)Nc2nc3ccc(Cl)cc3s2)S(=O)(=O)c2ccccc21 do in these assays?
hDAT+cocaine: 0.31

Results for COc1ccc(NC(=O)Nc2cccc(OC)c2)cc1 ?
hDAT+cocaine: -0.32; D1 allo mod: -0.7

How did CC(O)Cn1cnc2c1c(=O)n(C)c(=O)n2C (stereo not given) do in these assays?
hDAT+cocaine: -0.96; D1 allo mod: 0.48

Results for COC(=O)CS(=O)(=O)c1nnc([C@H](Cc2ccccc2)NC(=O)OC(C)(C)C)o1 ?
CYP2C9 activ: 0.2; CYP2C19 act: 0.2; CYP2C19 inh: 84*; CYP2C9 inhib: 77*; hDAT+cocaine: -0.018; D1 allo mod: -0.038

What do the screens show for `CC(C)(Sc1cc(C(C)(C)C)c(O)c(C(C)(C)C)c1)Sc1cc(C(C)(C)C)c(O)c(C(C)(C)C)c1`?
hDAT+cocaine: 0.23

How did CCOC(=O)c1c(C)oc2cc(Br)c(OC(C)C(=O)OCC)cc12 (stereo not given) do in these assays?
CYP2C9 activ: 0.1; CYP2C19 act: 0.1; CYP2C19 inh: 94*; CYP2C9 inhib: 91*; hDAT+cocaine: 0.11; D1 allo mod: 0.77
